Measured values published in PubChem BioAssay (NCI).
The panel holds about 83,000 compounds, 20% with a hit somewhere; the sample as a whole holds those more often.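 Each cell line was grown in a 96-well plate and treated with one concentration of compound for 48 hours. Values below 10 were considered active.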 Unmarked numbers belong to inactive results. Calls of active or inactive are those of the source.

Each compound was assayed on UACC-257 melanoma (assay: NCI-60 one-dose screen, 48 h (100 = growth as untreated, 0 = no growth, -100 = all killed)). Conditions: 10 µM unless noted.

SMILES	growth
O=C(c1nc2ccccc2[nH]1)C1C(c2ccc(F)cc2)C2CC3CCCCC3N2[C@@]12C(=O)Nc1ccc(Cl)cc12 (stereo partly specified)	58.9%
COc1ccc(/C=C/C(=O)c2ccc3cc(OC)c(OC)cc3c2)cc1OC	70.2%
O=c1oc2ccc(F)cc2c(=O)n1-c1ccc(Br)cc1F	-17.4% (active)
COc1cc(/C=C2\CN(S(=O)(=O)c3ccccc3)C/C(=C\c3cc(CN4CCCC4)c(O)c(OC)c3)C2=O)cc(CN2CCCC2)c1O	40.1%
CC(C)C[C@H](C(=O)N[C@@H](C)C(N)=O)N1CC=CCN(O)S1(=O)=O	85.6% [5 µM]
CN(C)CCCNCc1ccc(-c2ccc(F)c(Cl)c2)o1	-5.97% (active)
O=c1oc2ccc(-c3ccc(F)cc3F)cc2c(=O)n1-c1cccc(C(F)(F)F)c1	-14.2% (active)
O=C(N=Nc1c(O)[nH]c2ccccc12)c1oc2ccccc2c1CN1CCN(c2ccccc2)CC1	20.1%
O=C(Nc1ccc(Br)cc1F)c1cc(F)ccc1O	-11.2% (active)
COc1cc(NC(=O)CCSc2nc3ccccc3c(=O)n2Cc2ccccc2)cc(OC)c1OC	89.5%
O=C(Nc1ccc(I)cc1F)c1cc(F)ccc1O	-17.3% (active)
COc1nccc2cc3c(=O)n4c(cc5ccccc54)c(=O)n3c12	114%
O=C(COc1cc(O)c2c(=O)cc(-c3ccccc3)oc2c1)Nc1ccccc1	97.3%
O=c1oc2ccc(-c3ccc(F)cc3F)cc2c(=O)n1-c1ccc(Cl)c(C(F)(F)F)c1	-9.78% (active)
CCN1CCN(c2cc(C)c3cc(NC(=O)c4ccc(OC)c(OC)c4)ccc3n2)CC1	57.9%
COc1ccc(Cn2c(Br)c3c(c2-c2cc(OC)c(OC)c(OC)c2)CCc2sc(NC(C)=O)nc2-3)cc1	48%
COc1ccccc1C(=O)O/N=C(\N)Cc1cccc2ccccc12	73.9%
O=C(Nc1ccc(Cl)cc1F)c1cc(I)ccc1O	21.9%
O=C(O)CCC(=O)c1ccc(C2CCCCCC2)cc1	94.6%
CCCCOCc1cc(CN2CCN(C)CC2)c(O)c2ncccc12	51.4%
COC(=O)/C(CCC=C(C)C)=C1\[C@@H](OC(C)=O)C[C@@]2(C)[C@H]1C[C@@H](O)[C@H]1[C@@]3(C)CC[C@H](NCc4ccccc4)[C@@H](C)[C@@H]3CC[C@@]12C	75.4%
O=C(NC1C(O)OC(CO)C(O)C1O)NS(=O)(=O)c1ccc(Cl)cc1 (stereo unspecified)	104%
O=C(Nc1ccc(Br)cc1F)c1cc(Cl)ccc1O	-14% (active)
CCOC(=O)c1c(C=O)nc2ccccc2c1/C=C/c1ccc(Cl)cc1	105%
COc1cccc2cc(N(C)c3nc(C)nc4ccsc34)ccc12	37.7%
COc1cc(/C=C/C(=O)c2c(C)nc3ccccc3c2/C=C/c2ccccc2)cc(OC)c1OC	42.1%
